# The whole screen tested about 350,000 compounds, of which about 1,100 (0.31%) were called active. The entries come from a sample that favours actives as a whole. A number with no mark means an inactive call. Cut-off read from the data, not from the text of the source: active = activation above about 50%; inactive = the rest.
# Biological target: Endoribonuclease toxin MazF (Escherichia coli (strain K12)) (UniProt P0AE70)
# Assay: activators of E. coli MazEF toxin-antitoxin RNase, primary screen, biochemical, fluorescence, uHTS (AID 504720)
# Settings: FAM/BHQ RNA-DNA oligo cleavage fluorescence, 5 h, at 20 µM, active compounds read high
# Sequence of Endoribonuclease toxin MazF (Escherichia coli (strain K12)) (P0AE70 whole entry, looked up): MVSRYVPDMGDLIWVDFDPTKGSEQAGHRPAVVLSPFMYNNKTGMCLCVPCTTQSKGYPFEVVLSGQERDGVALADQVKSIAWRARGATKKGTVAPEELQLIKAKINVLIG
row,Structure (SMILES),activation
1,Cc1noc(NS(=O)(=O)c2ccc(N3CC(O)=C(c4ccccc4)C3=N)cc2)c1C,-0.03%
2,CCOCCCNC(=O)C(NC(=O)c1ccccc1O)c1ccccc1 (stereo unspecified),-12.8%
3,COc1cc(C(=O)N2CCN(C)CC2)cc(OC)c1OC,4.16%
4,Cc1ccn2c(=O)c(NC(=O)c3cccc4ccccc34)c(C)nc2c1,4.6%
5,CCCCn1c(N)c(N(CC(C)C)C(=O)c2ccc(-n3c(C)ccc3C)cc2)c(=O)[nH]c1=O,-0.38%
6,O=c1c2ccccc2nc(/C=C/c2ccco2)n1-c1ccccc1O,-0.876%
7,O=C(CN1CCN(Cc2ccc(F)cc2Cl)C1=O)NCc1cccs1,2.52%
8,O=C(COc1ccc(S(=O)(=O)N2CCCCC2)cc1)NCc1ccccn1,9.35%
9,CN(C(=O)CC(NC(=O)c1ccccc1)(c1ccccc1)c1ccccc1)c1ccccc1,10.5%
10,CN(CC(=O)Nc1ccc(F)c(F)c1F)C(=O)Cn1cnc2c1c(=O)n(C)c(=O)n2C,3.59%
11,CN=C(c1ccccc1)c1c(C)cccc1C,0.32%
12,CCc1nc(Nc2ccc3nccnc3c2)c2oc3ccccc3c2n1,92.8% (active)
13,OCCC1CN(Cc2ccc3nsnc3c2)CCN1C1CCCCC1 (stereo unspecified),5.81%
14,CC(=O)c1ccc(NC(=O)c2ccc3c(Cl)c4c(nc3c2)CCCC4)cc1,61.1% (active)
15,CCn1c(/C=N/NC(=O)c2ccc(OC)cc2)nc2ccccc21,-0.18%
16,Cc1ccc(Sc2ccncc2S(N)(=O)=O)cc1,4.01%
17,COc1cc(OC)cc(-c2c(C#Cc3ccsc3)c3cc(-c4ccc(OC)cc4F)ccc3n2C)c1,-17.7%
18,COc1ccc(CCn2c(O)c(C=NC3CC3)c(=O)[nH]c2=O)cc1OC,0.91%
19,COc1ccc(N2CCN(Cc3ccc(Br)s3)CC2)cc1,-3.28%

row,Structure (SMILES),activation
1,O=C1C2(Cl)C3(Cl)C4(Cl)C(Cl)(Cl)C5(Cl)C3(Cl)C1(Cl)C5(Cl)C24Cl (stereo unspecified),65.6% (active)
2,C=CCn1c(-c2ccc(Cl)cc2)ccc(C#N)c1=O,2.85%
3,O=C(CCN1C(=O)/C(=C/c2cccs2)SC1=S)NNC(=O)c1cccc(O)c1,96.7% (active)
4,Cc1nc(NCc2ccccc2)c(C(N)=O)c2c1COC(C)(C)C2,-2.87%
5,CCN(CC)S(=O)(=O)c1cc([N+](=O)[O-])ccc1NNC(=O)Nc1ccccc1,3.61%
6,COc1ccc(S(=O)(=O)N2CCOC23CCN(S(=O)(=O)c2ccc([N+](=O)[O-])cc2)CC3)cc1,5.08%
7,COc1ccc(NC(=O)c2cc([N+](=O)[O-])ccc2NC(=O)CNC2CCCCC2C)c(OC)c1 (stereo unspecified),5.61%
8,O=C(NCCSc1ncc(-c2ccccc2)[nH]1)c1ccco1,3.87%
9,CCC(=O)OCc1c(C(F)(F)F)nn(C)c1Oc1cccc(C(F)(F)F)c1,-2.22%
10,CCn1c(/C=C/c2ccc([N+](=O)[O-])o2)nc2ccccc2c1=O,1270% (active)
11,OCC[C@H]1C[C@H](O)[C@@H](O)[C@]2(CCc3ccccc3O2)O1,2.25%
12,CC[C@@H]1Cc2cc(O)ccc2C2=C1c1ccc(O)cc1C[C@H]2CC,84.7% (active)
13,CCCCN(CC(=O)Nc1cccc(S(=O)(=O)N2CCCC2)c1)Cc1nc2ccccc2c(=O)[nH]1,-2.27%
14,COc1ccc(N(C(=O)c2snc(C(N)=O)c2N)C(C(=O)NC2CCCC2)c2ccc(C)o2)c(OC)c1 (stereo unspecified),146% (active)
15,C=CC[C@@H](CC(=O)NCCO)C(=O)N[C@H](C)COC(=O)[C@@H](CC=C)CC(=O)OC(C)(C)C,-0.071%
16,NS(=O)(=O)c1ccc(NC(=S)NNC(=O)c2cccs2)cc1,13.7%
17,Cc1cccc(N=Nc2c(O)[nH]c3ccc(F)cc23)c1,946% (active)
18,Cc1ccn2c(-c3csc(Nc4ccc(C(=O)O)cc4)n3)c(C)nc2c1,-8.63%
19,CCCNC(=O)c1onc(CSc2ccc(F)cc2)c1C(=O)NC(C)C,1.76%

row,Structure (SMILES),activation
1,O=c1o[nH]c(-c2ccccc2)c1N=Nc1c(F)cccc1Cl,-10.5%
2,COC(=O)Cn1c(=NC(=O)CSCC(=O)Nc2cc(C)on2)sc2ccccc21,5.86%
3,O=C(Nc1ccc2oc(-c3ccccc3F)nc2c1)c1ccco1,1.3%
4,CCOc1ccc(C(C(=O)NCCOC)N(CCOC)C(=O)CCC(=O)Nc2ccccn2)cc1 (stereo unspecified),-1.66%
5,COc1ccc(C)cc1N(C)C(=O)c1coc(=O)c2ccccc12,4.28%
6,COCCn1c(SCC(=O)Nc2ccc(F)cc2F)nc2c(c1=O)SCC2,7.1%
7,O=C(CSc1ccc(Cl)cc1)NC1CC1,8.89%
8,C/C(CC(=O)NCc1ccc(Cl)cc1)=N\NC(=O)COc1ccc(C)cc1Br,-5.14%
9,O=C(COC(=O)c1ccc(F)cc1F)Nc1ncccn1,-2.63%
10,C=CCSc1nc(Cc2ccc(Cl)cc2)nc2ccccc12,-10.7%
11,Cc1cccc(N2C(=O)C3C(c4ccccc4)OC4(C(=O)c5ccccc5C4=O)C3C2=O)c1 (stereo unspecified),0.83%
12,O=C(NNC(=S)NCc1ccccc1)c1ccc(OC(F)F)cc1,-1.92%
13,CCCC1(C(=O)OC)NC(c2ccco2)C2C(=O)N(C)C(=O)C21 (stereo unspecified),-13%
14,CCC(C(=O)NC1CCCCC1)N(C(=O)c1snc(C(N)=O)c1N)c1ccc(OC)cc1OC (stereo unspecified),8.72%
15,COc1cc(C(=O)N2C(=O)c3cccc(N)c3C2=O)cc(OC)c1OC,75.9% (active)
16,CCCCN1C(=O)/C(=C/C=C2/C=Cc3ccccc3N2CC)SC1=S,18.5%
17,O=C(O)C(c1ccccc1)N1C(=O)/C(=C\c2ccc(-c3cccc(Cl)c3)o2)SC1=S (stereo unspecified),199% (active)
18,COc1cc(C(c2c(O)c3ccccc3oc2=O)c2c(C)n(C)n(-c3ccccc3)c2=O)ccc1O (stereo unspecified),0.237%

# Reference: PubChem BioAssay AID504720 (Sanford-Burnham Center for Chemical Genomics, 2011)
